Among the data in ChEMBL document CHEMBL1961873, “Compounds: GSK PKIS; Assays: Nanosyn kinase panel” (2012) are inhibition values, retold here.

The inhibition is the change of the read-out against control, counted positive when it falls.

For test [1], the target named is Mitogen-activated protein kinase 3 (Homo sapiens) (UniProt P27361). The following applies: at 1 µM.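 Further: values are mean percent inhibition of MAPK3.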
For test [2], the target named is SRSF protein kinase 3 (Homo sapiens) (UniProt Q9UPE1). Particulars: at 0.1 µM.
For test [3] the target is unchanged. The following applies: at 1 µM.
For test [4], the target named is Mitogen-activated protein kinase 14 (Homo sapiens) (UniProt Q16539). Particulars: at 0.1 µM.
Test [5] has the same target. The following applies: at 1 µM.
Test [6] addresses Mitogen-activated protein kinase 11 (Homo sapiens) (UniProt Q15759). Particulars: at 0.1 µM.
The target is the same in test [7]. Particulars: at 1 µM.
The target in test [8] is T1, Mitogen-activated protein kinase 13 (Homo sapiens) (UniProt O15264).
T1 sequence (whole entry): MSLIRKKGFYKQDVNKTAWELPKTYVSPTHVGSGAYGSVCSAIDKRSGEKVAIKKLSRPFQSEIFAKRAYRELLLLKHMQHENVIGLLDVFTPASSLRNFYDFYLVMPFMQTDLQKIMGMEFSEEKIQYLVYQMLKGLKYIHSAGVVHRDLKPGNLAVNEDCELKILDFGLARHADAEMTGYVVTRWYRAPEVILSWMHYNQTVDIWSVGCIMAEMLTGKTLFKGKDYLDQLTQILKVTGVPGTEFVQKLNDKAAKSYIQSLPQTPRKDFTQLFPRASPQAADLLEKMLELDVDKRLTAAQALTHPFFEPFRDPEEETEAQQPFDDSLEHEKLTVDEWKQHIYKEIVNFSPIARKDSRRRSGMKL
The following applies: at 0.1 µM.

Test [9] concerns the target T1, Mitogen-activated protein kinase 13 (Homo sapiens). The following applies: at 1 µM.
Test [10] addresses T2, Mitogen-activated protein kinase 12 (Homo sapiens) (UniProt P53778).
T2 sequence (whole entry): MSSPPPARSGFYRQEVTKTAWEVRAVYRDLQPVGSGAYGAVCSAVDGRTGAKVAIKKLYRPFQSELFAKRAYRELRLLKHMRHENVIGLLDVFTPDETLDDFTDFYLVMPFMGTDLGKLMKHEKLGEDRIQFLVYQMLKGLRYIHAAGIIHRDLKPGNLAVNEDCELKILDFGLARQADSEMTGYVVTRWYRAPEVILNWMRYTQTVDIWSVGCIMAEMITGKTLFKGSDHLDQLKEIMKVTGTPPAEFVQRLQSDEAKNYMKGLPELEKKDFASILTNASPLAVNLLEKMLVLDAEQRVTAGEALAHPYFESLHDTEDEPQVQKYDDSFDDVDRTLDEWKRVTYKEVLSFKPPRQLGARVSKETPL
The following applies: at 0.1 µM.

Test [11] has as its target T2, Mitogen-activated protein kinase 12 (Homo sapiens). Particulars: at 1 µM.
In test [12] the target is SRSF protein kinase 1 (Homo sapiens) (UniProt Q96SB4). Particulars: at 0.1 µM.
Test [13] has the same target. Particulars: at 1 µM.
For test [14], the target named is Phosphatidylinositol 4,5-bisphosphate 3-kinase catalytic subunit alpha isoform (Homo sapiens) (UniProt P42336). The following applies: at 0.1 µM.
Test [15] has the same target. The following applies: at 1 µM.
The target in test [16] is T3, Phosphatidylinositol 4,5-bisphosphate 3-kinase catalytic subunit delta isoform (Homo sapiens) (UniProt O00329).
T3 sequence (whole entry): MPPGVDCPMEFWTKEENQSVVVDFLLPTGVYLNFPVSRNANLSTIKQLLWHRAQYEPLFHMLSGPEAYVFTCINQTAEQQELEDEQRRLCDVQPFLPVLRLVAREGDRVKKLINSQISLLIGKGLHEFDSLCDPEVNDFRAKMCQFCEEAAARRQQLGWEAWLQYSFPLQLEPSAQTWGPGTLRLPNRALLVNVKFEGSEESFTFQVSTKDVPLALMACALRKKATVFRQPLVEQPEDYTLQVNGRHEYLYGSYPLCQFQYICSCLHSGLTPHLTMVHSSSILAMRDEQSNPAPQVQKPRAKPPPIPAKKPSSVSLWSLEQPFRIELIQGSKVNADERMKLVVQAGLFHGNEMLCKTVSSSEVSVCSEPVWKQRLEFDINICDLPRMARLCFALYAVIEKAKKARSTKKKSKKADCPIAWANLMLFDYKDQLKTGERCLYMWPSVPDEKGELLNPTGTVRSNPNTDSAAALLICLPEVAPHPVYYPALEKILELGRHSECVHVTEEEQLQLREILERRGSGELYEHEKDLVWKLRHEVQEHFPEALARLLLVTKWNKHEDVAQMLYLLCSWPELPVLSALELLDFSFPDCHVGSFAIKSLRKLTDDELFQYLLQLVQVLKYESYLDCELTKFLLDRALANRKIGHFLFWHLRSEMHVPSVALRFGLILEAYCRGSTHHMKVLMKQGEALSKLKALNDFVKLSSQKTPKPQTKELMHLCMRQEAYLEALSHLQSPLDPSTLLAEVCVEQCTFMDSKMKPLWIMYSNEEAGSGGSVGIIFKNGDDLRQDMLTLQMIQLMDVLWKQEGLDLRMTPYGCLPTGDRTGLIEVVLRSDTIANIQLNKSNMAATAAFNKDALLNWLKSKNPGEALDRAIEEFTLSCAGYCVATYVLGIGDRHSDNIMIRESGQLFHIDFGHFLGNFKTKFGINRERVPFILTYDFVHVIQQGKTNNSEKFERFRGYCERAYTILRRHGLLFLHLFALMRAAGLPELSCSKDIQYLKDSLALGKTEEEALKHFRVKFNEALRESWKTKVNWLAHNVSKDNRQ
Particulars: at 0.1 µM.

In test [17] the target is T3, Phosphatidylinositol 4,5-bisphosphate 3-kinase catalytic subunit delta isoform (Homo sapiens). Particulars: at 1 µM.
Test [18] deals with Phosphatidylinositol 4-kinase beta (Homo sapiens) (UniProt Q9UBF8). The following applies: at 0.1 µM.
Test [19] has the same target. Particulars: at 1 µM.
In test [20] the target is Sphingosine kinase 1 (Homo sapiens) (UniProt Q9NYA1). Particulars: at 0.1 µM.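 Further: mean percent inhibition of SPHK1 activity, measured within the GSK PKIS screening panel.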
Sphingosine kinase 1 (Homo sapiens), sequence (Q9NYA1 whole entry): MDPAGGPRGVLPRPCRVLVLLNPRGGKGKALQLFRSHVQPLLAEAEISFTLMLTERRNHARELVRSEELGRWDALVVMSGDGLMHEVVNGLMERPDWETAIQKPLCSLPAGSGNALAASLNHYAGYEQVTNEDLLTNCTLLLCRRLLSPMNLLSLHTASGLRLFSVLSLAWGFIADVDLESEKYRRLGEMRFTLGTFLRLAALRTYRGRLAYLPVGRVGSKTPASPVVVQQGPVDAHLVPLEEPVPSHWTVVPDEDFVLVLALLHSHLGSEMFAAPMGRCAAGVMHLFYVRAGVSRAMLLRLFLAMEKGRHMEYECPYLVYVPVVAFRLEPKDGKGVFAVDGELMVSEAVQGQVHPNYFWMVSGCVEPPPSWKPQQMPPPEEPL

SRSF protein kinase 1 (Homo sapiens), sequence (Q96SB4 whole entry): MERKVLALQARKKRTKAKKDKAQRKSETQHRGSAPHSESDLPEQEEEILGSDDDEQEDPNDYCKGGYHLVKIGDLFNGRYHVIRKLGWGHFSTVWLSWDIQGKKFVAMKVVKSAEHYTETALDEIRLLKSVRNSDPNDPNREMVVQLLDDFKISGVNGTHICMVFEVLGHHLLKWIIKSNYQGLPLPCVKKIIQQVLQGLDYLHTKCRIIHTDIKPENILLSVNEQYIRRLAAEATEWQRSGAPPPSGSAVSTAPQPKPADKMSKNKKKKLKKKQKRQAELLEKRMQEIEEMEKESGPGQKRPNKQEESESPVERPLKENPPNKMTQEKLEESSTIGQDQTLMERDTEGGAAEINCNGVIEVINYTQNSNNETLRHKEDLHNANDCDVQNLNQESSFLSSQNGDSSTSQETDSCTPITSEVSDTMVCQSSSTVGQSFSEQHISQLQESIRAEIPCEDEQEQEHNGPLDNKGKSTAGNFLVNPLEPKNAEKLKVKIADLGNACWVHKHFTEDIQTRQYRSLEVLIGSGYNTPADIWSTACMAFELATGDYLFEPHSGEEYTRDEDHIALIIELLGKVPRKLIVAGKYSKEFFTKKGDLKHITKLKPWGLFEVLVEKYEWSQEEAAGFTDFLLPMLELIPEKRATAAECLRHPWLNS
Mitogen-activated protein kinase 14 (Homo sapiens), sequence (Q16539 whole entry): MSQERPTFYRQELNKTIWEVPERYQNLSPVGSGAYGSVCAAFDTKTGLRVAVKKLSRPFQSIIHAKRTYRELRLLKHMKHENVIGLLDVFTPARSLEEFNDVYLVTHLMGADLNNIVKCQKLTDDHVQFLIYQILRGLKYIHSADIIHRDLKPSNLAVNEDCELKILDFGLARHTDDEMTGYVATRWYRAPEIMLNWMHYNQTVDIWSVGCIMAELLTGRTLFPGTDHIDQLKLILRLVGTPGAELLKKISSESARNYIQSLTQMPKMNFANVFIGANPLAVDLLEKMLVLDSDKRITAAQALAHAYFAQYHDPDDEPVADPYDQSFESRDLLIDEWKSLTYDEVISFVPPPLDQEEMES
Mitogen-activated protein kinase 11 (Homo sapiens), sequence (Q15759 whole entry): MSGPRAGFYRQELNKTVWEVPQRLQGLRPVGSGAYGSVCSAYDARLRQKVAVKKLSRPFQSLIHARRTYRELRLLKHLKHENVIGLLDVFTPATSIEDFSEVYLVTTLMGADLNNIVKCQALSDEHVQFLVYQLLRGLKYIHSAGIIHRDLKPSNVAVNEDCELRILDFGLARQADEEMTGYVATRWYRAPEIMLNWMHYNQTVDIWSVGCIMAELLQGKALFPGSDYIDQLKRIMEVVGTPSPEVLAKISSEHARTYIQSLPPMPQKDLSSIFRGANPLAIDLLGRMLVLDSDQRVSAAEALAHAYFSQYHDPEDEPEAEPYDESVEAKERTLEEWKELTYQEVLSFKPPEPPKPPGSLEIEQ
Phosphatidylinositol 4,5-bisphosphate 3-kinase catalytic subunit alpha isoform (Homo sapiens), sequence (P42336 whole entry, canonical isoform): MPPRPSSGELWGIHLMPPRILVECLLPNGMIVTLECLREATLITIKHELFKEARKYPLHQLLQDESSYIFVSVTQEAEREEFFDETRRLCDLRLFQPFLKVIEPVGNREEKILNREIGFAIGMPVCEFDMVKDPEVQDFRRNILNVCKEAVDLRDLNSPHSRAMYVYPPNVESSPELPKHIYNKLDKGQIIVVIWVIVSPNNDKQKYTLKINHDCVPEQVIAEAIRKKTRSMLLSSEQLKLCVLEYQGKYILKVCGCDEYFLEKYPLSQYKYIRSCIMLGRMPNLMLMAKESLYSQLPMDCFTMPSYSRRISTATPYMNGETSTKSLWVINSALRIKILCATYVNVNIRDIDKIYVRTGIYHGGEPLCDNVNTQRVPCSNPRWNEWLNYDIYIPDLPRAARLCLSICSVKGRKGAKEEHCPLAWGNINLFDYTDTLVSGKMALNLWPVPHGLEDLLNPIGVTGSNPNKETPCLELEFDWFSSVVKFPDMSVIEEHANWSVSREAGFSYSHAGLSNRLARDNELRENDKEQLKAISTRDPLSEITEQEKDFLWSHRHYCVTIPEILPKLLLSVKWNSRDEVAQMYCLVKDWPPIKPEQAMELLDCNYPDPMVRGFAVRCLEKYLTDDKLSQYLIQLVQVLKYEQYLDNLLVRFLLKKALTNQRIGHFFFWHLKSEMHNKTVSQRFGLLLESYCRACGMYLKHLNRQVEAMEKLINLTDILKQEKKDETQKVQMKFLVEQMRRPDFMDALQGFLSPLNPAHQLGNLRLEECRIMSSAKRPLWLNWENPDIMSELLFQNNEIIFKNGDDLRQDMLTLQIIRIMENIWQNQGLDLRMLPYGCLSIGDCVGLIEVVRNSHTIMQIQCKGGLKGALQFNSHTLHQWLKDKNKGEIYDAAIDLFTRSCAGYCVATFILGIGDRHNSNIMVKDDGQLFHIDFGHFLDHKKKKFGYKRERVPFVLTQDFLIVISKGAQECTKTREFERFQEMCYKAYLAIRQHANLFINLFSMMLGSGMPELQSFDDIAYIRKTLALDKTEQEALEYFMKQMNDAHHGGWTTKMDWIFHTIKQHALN
Mitogen-activated protein kinase 3 (Homo sapiens), sequence (P27361 whole entry): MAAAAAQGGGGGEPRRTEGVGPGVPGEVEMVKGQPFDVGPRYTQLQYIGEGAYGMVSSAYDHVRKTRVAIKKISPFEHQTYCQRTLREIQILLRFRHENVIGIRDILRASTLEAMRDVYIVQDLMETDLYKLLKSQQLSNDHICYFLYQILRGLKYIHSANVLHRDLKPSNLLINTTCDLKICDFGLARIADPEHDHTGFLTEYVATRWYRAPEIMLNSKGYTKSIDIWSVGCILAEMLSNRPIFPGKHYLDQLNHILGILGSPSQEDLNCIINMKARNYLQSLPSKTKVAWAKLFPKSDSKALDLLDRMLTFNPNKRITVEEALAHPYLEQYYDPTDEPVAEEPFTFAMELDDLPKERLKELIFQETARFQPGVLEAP
Phosphatidylinositol 4-kinase beta (Homo sapiens), sequence (Q9UBF8 2-816 limits assumed): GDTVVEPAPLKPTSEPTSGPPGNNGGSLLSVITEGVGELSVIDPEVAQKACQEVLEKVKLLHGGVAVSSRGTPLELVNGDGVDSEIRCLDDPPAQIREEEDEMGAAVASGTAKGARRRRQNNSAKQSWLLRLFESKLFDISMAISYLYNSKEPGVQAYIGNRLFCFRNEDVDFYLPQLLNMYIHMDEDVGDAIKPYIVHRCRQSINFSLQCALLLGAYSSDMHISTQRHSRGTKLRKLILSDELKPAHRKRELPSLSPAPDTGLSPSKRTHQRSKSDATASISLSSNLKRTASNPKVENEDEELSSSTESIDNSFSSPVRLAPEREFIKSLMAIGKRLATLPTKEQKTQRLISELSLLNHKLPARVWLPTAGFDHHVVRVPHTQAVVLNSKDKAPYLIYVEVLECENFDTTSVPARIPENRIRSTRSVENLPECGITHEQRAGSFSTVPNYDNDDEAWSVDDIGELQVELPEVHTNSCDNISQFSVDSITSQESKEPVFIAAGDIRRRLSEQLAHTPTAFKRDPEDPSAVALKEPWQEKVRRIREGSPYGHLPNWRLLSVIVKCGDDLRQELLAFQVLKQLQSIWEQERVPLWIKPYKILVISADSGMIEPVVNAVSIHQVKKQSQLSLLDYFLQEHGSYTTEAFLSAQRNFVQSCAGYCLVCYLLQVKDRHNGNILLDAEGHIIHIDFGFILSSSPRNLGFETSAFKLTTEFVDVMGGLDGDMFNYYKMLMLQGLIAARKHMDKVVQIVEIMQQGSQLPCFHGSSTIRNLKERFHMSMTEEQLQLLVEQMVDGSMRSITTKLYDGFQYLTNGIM
SRSF protein kinase 3 (Homo sapiens), sequence (Q9UPE1 whole entry): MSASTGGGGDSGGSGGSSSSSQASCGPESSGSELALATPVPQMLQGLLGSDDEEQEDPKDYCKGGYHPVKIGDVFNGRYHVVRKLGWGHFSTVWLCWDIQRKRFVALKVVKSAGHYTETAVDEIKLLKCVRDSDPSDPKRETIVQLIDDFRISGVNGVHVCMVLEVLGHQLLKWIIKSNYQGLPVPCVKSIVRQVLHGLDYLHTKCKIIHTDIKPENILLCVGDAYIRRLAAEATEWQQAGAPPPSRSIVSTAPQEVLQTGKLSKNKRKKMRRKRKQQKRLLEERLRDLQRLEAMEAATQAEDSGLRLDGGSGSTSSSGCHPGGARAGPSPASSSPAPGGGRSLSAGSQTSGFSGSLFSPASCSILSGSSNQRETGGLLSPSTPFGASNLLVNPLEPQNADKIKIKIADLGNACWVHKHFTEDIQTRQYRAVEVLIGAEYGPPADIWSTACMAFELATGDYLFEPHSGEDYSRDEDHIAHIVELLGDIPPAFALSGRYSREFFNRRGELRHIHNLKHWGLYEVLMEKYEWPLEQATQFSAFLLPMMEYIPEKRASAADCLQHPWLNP

Regarding `Cc1ccc2c(c1)/C(=N/Nc1ccc(S(N)(=O)=O)cc1)C(=O)N2`, the inhibition was 1.36% in test [1]; -0.75% in test [2]; -2.57% in test [3]; 1.29% in test [4]; 5.27% in [5]; 3.1% in test [6]. Besides, the inhibition in [7] is 6.52%; in test [8] it was -0.85%; in test [9], 0.5%; in [10] it was 0.27%; in test [11] it was -0.05%; in test [12], -2.83%. Besides, the inhibition in test [13] is -5.98%; in test [14] it was -1.13%; in test [15], 8.11%; in test [16], 1.23%; in test [17], 2.01%; in test [18] it was 6.34%. The inhibition in test [19] was 1.81%; in [20], -1.11%.
In the case of `CCCN1CCCC(c2ccc(Nc3nc(Nc4cc(F)ccc4C(N)=O)c4cc[nH]c4n3)c(OC)c2)C1` (stereo not given), the inhibition in test [1] was determined as 9.65%; in test [2], 4.66%; in test [3] it was 28.2%; in [4], 13.9%; in test [5], 17.1%; in [6], 7.57%. For the same molecule, the inhibition is 14.5% in test [7]; 6.1% in test [8]; 7.07% in test [9]; 3.99% in test [10]; 3.39% in test [11]; -0.71% in test [12]. Also, the inhibition was 7.5% in test [13]; 2.9% in test [14]; 5.55% in test [15]; 2.18% in test [16]; 9.74% in [17]; -3.21% in test [18]. For the same molecule, the inhibition was -1.21% in test [19] and -0.22% in test [20].
In the case of `Nc1nccc(C#Cc2cncnc2Nc2ccc(OCc3cccc(F)c3)c(Cl)c2)n1`, the inhibition in test [1] is 1.04%; in test [2], 0.77%; in [3], -0.42%; in test [4], 2.98%; in [5], 7.42%; in test [6], 0.46%. The inhibition in test [7] was 4.43%; in [8], 1.14%; in [9], 4.65%; in test [10] it was 0.02%; in test [11], 3.22%; in [12] it was -1.73%. In addition, the inhibition was -2.48% in test [13]; 2.82% in test [14]; 4.72% in [15]; 1.22% in test [16]; 4.71% in [17]; -2.78% in test [18]. Further, the inhibition in test [19] was -0.63%; in [20], -2.09%.
Consider `FC(F)(F)c1ccc(-c2nn3ncccc3c2-c2ccnc(Nc3ccc4c(c3)OCCO4)n2)cc1`, for which the inhibition in [1] came to 3.1%; in test [2], 5.92%; in test [3], 1.12%; in test [4], 17.1%; in test [5], 67.5%; in test [6] it was 3.8%. For the same molecule, the inhibition was determined as 36.8% in test [7]; 5.26% in test [8]; 0.38% in test [9]; 4.31% in test [10]; 2.26% in [11]; 8.18% in test [12]. Further, the inhibition was 13% in test [13]; 0.21% in test [14]; -2.14% in [15]; 1.63% in [16]; 0.41% in test [17]; 1.96% in test [18]. For the same molecule, the inhibition in test [19] was -3.87%; in [20], 0.8%.
In the case of `c1ccc(Cc2nc3ccc(Nc4ncnc5ccccc45)cc3[nH]2)cc1`, the inhibition was 4.11% in test [1]; 0.5% in test [2]; -0.46% in [3]; 6.98% in test [4]; 6.36% in test [5]; 2.73% in test [6]. The inhibition in [7] is 2.79%; in test [8], 4.91%; in test [9] it was 5.18%; in test [10], 1.83%; in [11], 0.6%; in test [12] it was -1.1%. The inhibition in test [13] was 1.41%; in test [14], 3.03%; in test [15] it was 4.64%; in test [16], 1.66%; in test [17] it was 0.62%; in test [18], -0.98%. Moreover, the values for the inhibition in test [19] and in test [20] were -1.72% and 1.07%, respectively.
As for `CN1CCN(C(=O)c2ccc(NC(=O)Nc3ccc(N(C)c4ccnc(Nc5ccc(CS(C)(=O)=O)cc5)n4)cc3)cc2)CC1`, the inhibition in test [1] is 4.83%; in test [2], -0.32%; in test [3] it was -1.14%; in test [4] it was 3.65%; in test [5] it was 4.32%; in [6], 3.2%. Besides, the inhibition in [7] is 3.23%; in test [8], 1.15%; in test [9] it was 1.91%; in test [10], 1.54%; in test [11] it was 2.72%; in [12], -1.98%. In addition, the inhibition in test [13] is -1.99%; in test [14] it was 3.38%; in test [15] it was 2.56%; in test [16], 1.78%; in [17], 4.04%; in [18], 0.19%. In addition, the results for the inhibition in test [19] and in test [20] were 1.27% and 0%, respectively.
